PostGolgi yeast: growth inhibition of a yeast mutant, post-Golgi transport screen; post-Golgi transport phenotypic cell assay; AID 739; actives 0.9% (n = 98,000); inhibition, % at 10 µM;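 further: yeast cells grown in 1536-well plates; yeast grown about 18 h at 30C before absorbance read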
PostGolgi ctrl: yeast control strain growth, post-Golgi counter-screen. efflux-deficient yeast background strain, growth absorbance A615, 16 h. inhibition, % at 10 µM. actives 5% (n = 98,000)
CYP2C9 inhib: blocks human cytochrome P450 2C9; AID 777; P11712; CYP2C9 Supersomes, luciferin-H conversion, luminescence; actives 20% (n = 96,000); inhibition, % at 5 µM;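 active means blocking of liver enzyme CYP2C9 beyond about 50% at 5 µM, limit read from the data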
Target sequence (P11712 whole entry, looked up): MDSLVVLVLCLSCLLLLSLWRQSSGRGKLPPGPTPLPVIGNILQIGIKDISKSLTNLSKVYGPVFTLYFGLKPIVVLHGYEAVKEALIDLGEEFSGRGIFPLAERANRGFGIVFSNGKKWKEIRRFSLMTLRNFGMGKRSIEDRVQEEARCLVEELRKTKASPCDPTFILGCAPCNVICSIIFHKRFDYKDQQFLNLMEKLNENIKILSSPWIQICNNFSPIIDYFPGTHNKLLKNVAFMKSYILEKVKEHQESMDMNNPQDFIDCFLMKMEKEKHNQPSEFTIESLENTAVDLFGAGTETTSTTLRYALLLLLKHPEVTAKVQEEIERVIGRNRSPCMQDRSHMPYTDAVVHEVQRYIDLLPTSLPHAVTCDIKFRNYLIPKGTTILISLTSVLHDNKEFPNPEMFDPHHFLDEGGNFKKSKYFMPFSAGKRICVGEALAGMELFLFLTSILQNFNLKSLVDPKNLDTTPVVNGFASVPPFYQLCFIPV
CYP2C19 activ: cytochrome P450 2C19 (human) activation; recombinant CYP2C19, luciferin-H EGE luminescence; hits give high values; 0 = fully inhibited enzyme, 1 = untreated enzyme; activation factor at 5 µM; 96,000 tested, under 10 active;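 active means activation factor of at least 2 at 5 µM in the primary screen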;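 further: 0 = wells with 2.5 mM tranylcypromine and 1 = vehicle-only wells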
CYP2C9 act: increases human cytochrome P450 2C9 activity. P11712. recombinant CYP2C9, luciferin-H conversion, luminescence; hits give high values; factor 1 = untreated enzyme, 0 = blocked. activation factor at 5 µM. actives 1.4% (n = 96,000);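 active means activation factor of 2 or more for CYP2C9 at a 5 µM dose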;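 further: 0 = sulfaphenazole-blocked wells and 1 = vehicle-only wells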
CYP2C19 inhib: blocks human cytochrome P450 2C19; actives 21% (n = 96,000); CYP2C19 Supersomes, luciferin-H EGE luminescence, 30 min; inhibition, % at 5 µM; P33261;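 active means CYP2C19 inhibition above a set limit at 5 µM in the primary screen, cut at about 50% in these data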;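 further: plate controls were negative control wells for no effect and 2.5 mM tranylcypromine positive control for full effect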
* marks the source's active call; other numbers are inactive results; · = no result shown. An excerpt weighted towards active compounds, which were near 32% of everything screened. Unless noted, no stated cut-off is given here; in the data, active means inhibition above about 30%; inactive means the rest.

SMILES | PostGolgi yeast | PostGolgi ctrl | CYP2C9 inhib | CYP2C19 activ | CYP2C9 act | CYP2C19 inhib
CC(C)NS(=O)(=O)c1ccc(OCC(=O)NCc2cccnc2)cc1 | 1 | 3 | 45 | 0.9 | 0.5 | 10
O=C1c2ccccc2S(=O)(=O)N1CCOc1ccccc1 | 10 | 0 | 50 | 0 | 0.5 | 98*
COc1ccc(Cl)cc1C(=O)n1nc(C)cc1C | 3 | 3 | -13 | 0.7 | 1.1 | 27
COc1ccccc1CN(Cc1ccco1)S(=O)(=O)c1ccc(-n2cnnn2)c(OC)c1 | 22 | 36* | 85* | 0.3 | 0.2 | 67*
O=S(=O)(Nc1cccc(-c2cn3ccsc3n2)c1)c1ccc(F)cc1 | -4 | 40* | 79* | 0.3 | 0.2 | 69*
CCOc1cc(C)c(C(C)C)cc1S(=O)(=O)N1CCOCC1 | -2 | 10 | 16 | 0.5 | 0.8 | 45
Cc1cc(NC(=O)CSc2nnc(-c3ccoc3C)o2)no1 | 8 | 10 | 16 | 1 | 0.8 | 4
CCOC(=O)c1c(-c2cccs2)csc1NC(=O)CN1CCOCC1 | -1 | 6 | 73* | 0.5 | 0.3 | 45
CCOC(=O)c1ccc(NC(=O)c2ccc3c(c2)OCO3)cc1 | -8 | 8 | 0 | 1 | 1 | 3
O=C(CN(C1CCCCC1)S(=O)(=O)c1ccc(Cl)cc1)NCc1ccncc1 | 1 | 0 | 82* | 0.1 | 0.2 | 94*
C=C(C)C1CC=C(C)/C(=N/NC(=O)CNc2ccc(OCC)cc2)C1 (configuration not stated) | -6 | 7 | 5 | 1 | 0.9 | 3
O=C1CSC(c2cn(-c3ccccc3)nc2-c2cc3ccccc3o2)N1Cc1ccccc1 (configuration not stated) | 4 | 11 | 89* | 0.5 | 0.1 | 54*
Oc1c(/C=N/c2ncn[nH]2)ccc2ccccc12 | 1 | 4 | 13 | 1 | 0.9 | 0
O=C(Cc1cccc2ccccc12)N1CCCc2ccccc21 | 1 | 13 | -132 | 0.6 | 2.3* | 43
CCn1c(SCC(=O)Nc2nccs2)nnc1-c1ccccc1 | -5 | 9 | 52* | 0.1 | 0.5 | 92*
O=C(c1ccc(Cl)cc1)c1nnc(-c2ccncc2)o1 | -1 | 2 | 47 | 0.2 | 0.5 | 78*
Cc1nc2sc(C(c3ccc(F)cc3)N3CCOCC3)c(O)n2n1 (configuration not stated) | 0 | 3 | 4 | 1.1 | 1 | -8
Cc1cc(C(=O)CSc2n[nH]c(-c3ccccc3F)n2)c(C)n1Cc1cccs1 | 1 | 33* | 92* | 0.4 | 0.1 | 63*
O=C(CCC1CCCC1)N1CCN(C(=O)COc2ccccc2)CC1 | 2 | 6 | -3 | 1.1 | 1 | -5
CCCN(Cc1cc2ccc(C)cc2[nH]c1=O)C(=O)c1ccccn1 | 4 | -11 | 5 | 0.8 | 1 | 16
O=C(CN1CCN(C(=O)c2ccco2)CC1)Nc1cc(Cl)ccc1Cl | 1 | 6 | 30 | 0.8 | 0.7 | 20
CCn1cc([N+](=O)[O-])c(C(=O)Nc2nc(-c3ccc(C)cc3)c(C)s2)n1 | 1 | 4 | 27 | 0.9 | 0.7 | 13
O=C(Nc1ccccc1C(=O)OCn1nnc2ccccc2c1=O)c1ccco1 | 7 | 6 | 33 | 1 | 0.7 | -2
CC(=O)Nc1ccc(S(=O)(=O)NCCC(=O)OCCN2C(=O)c3ccccc3C2=O)cc1 | 0 | -1 | 93* | 0.3 | 0.1 | 70*
C/C(=N\NC(=O)c1cccc(S(=O)(=O)Nc2ccccc2Cl)c1)c1ccc(-n2ccnc2)cc1 | -3 | 4 | 100* | 0 | 0 | 99*
SMILES | PostGolgi yeast | PostGolgi ctrl | CYP2C9 inhib | CYP2C19 activ | CYP2C9 act | CYP2C19 inhib
CCOC(=O)c1c(NC(=O)CN2CCOCC2)sc(C(=O)NC)c1C | -1 | -2 | 39 | 0.6 | 0.6 | 37
O=S(=O)(NCc1ccc2c(c1)OCO2)c1cccc(S(=O)(=O)N2CCOCC2)c1 | 8 | 13 | 35 | 0.3 | 0.7 | 75*
CCC(=O)OC1(C#CCOc2ccc(OC)cc2)CCN(C)CC1 | 3 | 2 | -9 | 0.3 | 1.1 | 66*
Cc1c(NC(=O)Cn2nc(C(F)(F)F)c3c2CCCC3)c(=O)n(-c2ccccc2)n1C | 4 | 0 | -14 | 1.1 | 1.1 | -15
O=C(O)Cn1c(SCCOc2ccccc2F)nc2ccccc21 | 31* | -1 | 70* | 0.9 | 0.3 | 8
CCOc1ccc(OCC)c(NC(=O)CC2Oc3ccccc3NC2=O)c1 (configuration not stated) | 3 | 9 | 14 | 0.9 | 0.9 | 14

High-throughput results as filed in PubChem BioAssay.
